Laboratory results from the OligoGym collection.

What follows are sequences tested against TMEM231 (assay: pooled miR-30 sensor sort-seq; sequence = guide strand). Conditions: shRNA.
Note: reference of the scale not given here.

| Sequence | sensor-assay potency score (higher = more potent) |
| --- | --- |
| TGAGGTCGTAGTCATAGGCAAA | -1.58 |
| AACACGAAGATCTTGATTCTTT | -0.0929 |
| TCTCTAGTCGAAACGAGCGGGA | -0.413 |
| TTCTGAAACACGAAGATCTTGA | 0.224 |
| TTCTCTAGTCGAAACGAGCGGG | 0.0646 |
| TAGGCCACCACAGCTCAGCGGC | -1.06 |

These sequences were tested against TMEM42 in the same assay as above. Conditions: shRNA.

| Sequence | sensor-assay potency score (higher = more potent) |
| --- | --- |
| TAGAGTTACATGACTGGCTTTT | -0.949 |
| AATAAGGAACACTCCTCCCCAC | 0.0225 |
| TTGAAAAAGTCACTGTGACAGA | -0.719 |
| TTGAATACGCCCCAAAAGCGGC | -1.46 |
| TACGCGGTCGCGGACACGGCGC | -1.65 |
| AAACCCATGCTCACCTCGCTGC | -0.311 |
| TAGCCCAGGAAGGCCGAGCTGA | -1.22 |
| TCCATACAGCACATAGCCCAGG | -1.77 |
| TAAACCCATGCTCACCTCGCTG | -1.26 |
| TGGATTAGGGTGAGTCCGCAGA | -1.31 |
| TAATACATAAGCATGACACAGA | 0.407 |
| TAGAACACTGCTGCAGCTGCAC | -0.354 |
